In the supplement of paper PMC11732987, “Enantioselective OTUD7B fragment discovery through chemoproteomics screening and high-throughput optimisation” (Communications Chemistry, 2025):

Legend:
Assay in all cases: log2 ratio of Biotin-Ahx-Ub-VS probe labelling (compound/DMSO); higher = less target engagement, active = hit call of the paper (q ≤ 0.05, log2 ratio ≤ -1)
Conditions in all cases: treatment time: 3 h
[1] = compound: CCC1N(CCc2sccc12)C(=O)CCl
How it was run: (§1)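 HEK293T lysate (495 µg per sample, in Tris/CHAPS/IGEPAL buffer with protease inhibitors) was treated in triplicate with compound at 50 or 200 µM or with DMSO for 3 h. It was then treated with Biotin-Ahx-Ub-VS (0.5 µM final) for 1 h. Labelled DUBs were NeutrAvidin-enriched, digested with LysC and trypsin, and run by diaPASEF LC-MS/MS. Median-normalised label-free quantities gave average log2 ratios compound/DMSO by unpaired t-test, using proteins with ≥2 unique peptides.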

[2] = compound: CN1c2ccccc2C(CS1(=O)=O)NC(=O)CCl
How it was run: as §1

[3] = compound: Cl.ClCC(=O)N1CCc2ncncc2C1
How it was run: as §1

[4] = compound: Cl.Cn1ncc2C(CCCc12)NC(=O)CCl
How it was run: as §1

[5] = compound: ClCC(=O)NC1CCOc2ccccc12
How it was run: as §1

[6] = compound: ClCC(=O)NC1CCCc2ccccc12
How it was run: (§2)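 The values are mean compound-versus-vehicle ratios derived by unpaired t-test. For 3 h, triplicate HEK293T lysate samples (495 µg each) were treated with compound at a series of concentrations or with vehicle, after which Biotin-Ahx-Ub-VS was added to 0.5 µM final for 1 h. Labelled deubiquitinases were enriched with NeutrAvidin, digested with LysC and trypsin, and analysed by diaPASEF LC-MS/MS. Ratios are log2 values from global-median-normalised Spectronaut label-free quantities, using proteins with two or more unique peptides.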

[7] = compound: ClCC(=O)N[C@@H]1CCCc2ccccc12
How it was run: as §2

[8] = compound: ClCC(=O)N[C@H]1CCCc2ccccc12
How it was run: as §2

[9] = compound: CCC1N(CCc2cc(OC)c(Cl)cc12)C(=O)CCl
How it was run: as §1

[10] = compound: CCCC1N(CCc2cc(OC)c(OC)cc12)C(=O)CCl
How it was run: as §1

[11] = compound: CN(Cc1cccc(Br)c1)C(=O)CCl
How it was run: as §1

[12] = compound: CN(Cc1cccc(OCc2ccccc2C)c1)C(=O)CCl
How it was run: as §1

[13] = compound: CN(Cc1ccccc1)C(=O)CCl
How it was run: as §1

[14] = compound: COc1ccc(CN(C)C(=O)CCl)cc1
How it was run: as §1

[15] = compound: COc1cccc(CN(CCCc2ccccc2)C(=O)CCl)c1
How it was run: as §1

[16] = compound: ClCC(=O)N1CCc2cc(Cl)c(Cl)cc2C1
How it was run: as §1

[17] = compound: ClCC(=O)N1CCc2nc(ncc2C1)-c1ccccc1
How it was run: as §1

[18] = compound: ClCC(=O)N1CCc2nocc2C1
How it was run: as §1

[19] = compound: ClCC(=O)N1CCc2scc(Br)c2C1
How it was run: as §1

[20] = compound: ClCC(=O)NC(C1CCCC1)c1cccs1
How it was run: as §1

Measured: log2 ratio of Biotin-Ahx-Ub-VS probe labelling

EIF3F (UniProt O00303)
UniProt O00303, sequence (O00303 whole entry): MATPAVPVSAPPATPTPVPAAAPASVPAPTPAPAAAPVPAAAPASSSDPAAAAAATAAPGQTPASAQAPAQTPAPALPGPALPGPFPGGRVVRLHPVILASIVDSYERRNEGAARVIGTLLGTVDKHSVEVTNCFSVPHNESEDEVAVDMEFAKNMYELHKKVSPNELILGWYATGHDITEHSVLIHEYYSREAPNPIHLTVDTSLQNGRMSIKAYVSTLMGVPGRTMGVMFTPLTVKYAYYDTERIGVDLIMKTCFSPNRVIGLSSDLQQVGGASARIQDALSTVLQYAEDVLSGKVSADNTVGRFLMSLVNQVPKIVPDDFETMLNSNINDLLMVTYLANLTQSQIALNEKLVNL
inactive: [1]; compound concentration: 50uM -0.16 | [1]; compound concentration: 200uM -0.05 | [2]; compound concentration: 50uM -0.111 | [2]; compound concentration: 200uM -0.0123 | [3]; compound concentration: 50uM 0.026 | [3]; compound concentration: 200uM -0.017 | [4]; compound concentration: 50uM -0.0544 | [4]; compound concentration: 200uM -0.232 | [5]; compound concentration: 50uM -0.204 | [5]; compound concentration: 200uM 0.0458 | [6]; compound concentration: 0.78uM -0.0827 | [6]; compound concentration: 1.56uM 0.0402 | [6]; compound concentration: 3.13uM -0.164 | [6]; compound concentration: 6.25uM -0.148 | [6]; compound concentration: 12.5uM 0.141 | [6]; compound concentration: 25uM -0.0954 | [6]; compound concentration: 50uM -0.209 | [6]; compound concentration: 100uM -0.401 | [6]; compound concentration: 200uM -0.0132 | [7]; compound concentration: 0.78uM -0.295 | [7]; compound concentration: 1.56uM 0.0826 | [7]; compound concentration: 3.13uM -0.0906 | [7]; compound concentration: 6.25uM -0.461 | [7]; compound concentration: 12.5uM -0.244 | [7]; compound concentration: 25uM -0.214 | [7]; compound concentration: 50uM -0.034 | [7]; compound concentration: 100uM 0.00457 | [7]; compound concentration: 200uM 0.0644 | [8]; compound concentration: 0.78uM -0.0754 | [8]; compound concentration: 1.56uM -0.0584 | [8]; compound concentration: 3.13uM -0.182 | [8]; compound concentration: 6.25uM 0.0402 | [8]; compound concentration: 12.5uM -0.0792 | [8]; compound concentration: 25uM -0.00315 | [8]; compound concentration: 50uM -0.0696 | [8]; compound concentration: 100uM -0.0985 | [8]; compound concentration: 200uM -0.313 | [9]; compound concentration: 50uM -0.015 | [9]; compound concentration: 200uM -0.16 | [10]; compound concentration: 50uM -0.0996 | [10]; compound concentration: 200uM 0.154 | [11]; compound concentration: 50uM -0.146 | [11]; compound concentration: 200uM -0.0144 | [12]; compound concentration: 50uM -0.201 | [12]; compound concentration: 200uM 0.0399 | [13]; compound concentration: 50uM 0.12 | [13]; compound concentration: 200uM 0.117 | [14]; compound concentration: 50uM -0.317 | [14]; compound concentration: 200uM -0.0894 | [15]; compound concentration: 50uM -0.0548 | [15]; compound concentration: 200uM -0.0324 | [16]; compound concentration: 50uM -0.117 | [16]; compound concentration: 200uM -0.406 | [17]; compound concentration: 50uM -0.18 | [17]; compound concentration: 200uM 0.268 | [18]; compound concentration: 50uM -0.16 | [18]; compound concentration: 200uM 0.0551 | [19]; compound concentration: 50uM -0.352 | [19]; compound concentration: 200uM -0.162 | [20]; compound concentration: 50uM 0.0245 | [20]; compound concentration: 200uM -0.0374

USP5 (UniProt P45974)
UniProt P45974, sequence (P45974 whole entry): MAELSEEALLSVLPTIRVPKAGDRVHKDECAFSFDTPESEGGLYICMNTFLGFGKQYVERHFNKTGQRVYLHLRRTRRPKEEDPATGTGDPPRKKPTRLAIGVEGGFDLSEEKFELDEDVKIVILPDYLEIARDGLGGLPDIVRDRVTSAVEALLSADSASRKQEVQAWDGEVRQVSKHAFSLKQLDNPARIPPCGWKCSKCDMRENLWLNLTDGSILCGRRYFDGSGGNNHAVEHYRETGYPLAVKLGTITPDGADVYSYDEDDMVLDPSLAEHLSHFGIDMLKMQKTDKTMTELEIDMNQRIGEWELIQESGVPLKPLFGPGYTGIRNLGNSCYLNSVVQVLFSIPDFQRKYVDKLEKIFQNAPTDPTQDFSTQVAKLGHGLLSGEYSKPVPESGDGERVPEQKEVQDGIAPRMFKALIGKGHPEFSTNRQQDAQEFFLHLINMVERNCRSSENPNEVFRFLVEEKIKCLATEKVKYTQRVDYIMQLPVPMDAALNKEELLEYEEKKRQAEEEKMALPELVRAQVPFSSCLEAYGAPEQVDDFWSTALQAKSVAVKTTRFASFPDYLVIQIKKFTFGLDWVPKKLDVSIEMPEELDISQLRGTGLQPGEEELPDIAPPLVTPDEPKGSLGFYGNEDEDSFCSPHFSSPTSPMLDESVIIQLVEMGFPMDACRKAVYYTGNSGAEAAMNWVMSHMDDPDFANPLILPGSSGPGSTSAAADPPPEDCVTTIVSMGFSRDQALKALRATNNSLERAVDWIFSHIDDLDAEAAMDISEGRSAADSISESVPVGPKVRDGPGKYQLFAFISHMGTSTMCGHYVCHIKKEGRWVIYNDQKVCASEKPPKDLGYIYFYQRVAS
inactive: [1]; compound concentration: 50uM 0.107 | [1]; compound concentration: 200uM 0.165 | [2]; compound concentration: 50uM -0.0432 | [2]; compound concentration: 200uM -0.0749 | [3]; compound concentration: 50uM 0.179 | [3]; compound concentration: 200uM -0.233 | [4]; compound concentration: 50uM 0.122 | [4]; compound concentration: 200uM -0.00464 | [5]; compound concentration: 50uM 0.209 | [5]; compound concentration: 200uM 0.107 | [6]; compound concentration: 0.78uM -0.0702 | [6]; compound concentration: 1.56uM -0.0265 | [6]; compound concentration: 3.13uM -0.189 | [6]; compound concentration: 6.25uM -0.131 | [6]; compound concentration: 12.5uM -0.157 | [6]; compound concentration: 25uM -0.19 | [6]; compound concentration: 50uM -0.0861 | [6]; compound concentration: 100uM -0.067 | [6]; compound concentration: 200uM -0.0831 | [7]; compound concentration: 0.78uM -0.209 | [7]; compound concentration: 1.56uM -0.162 | [7]; compound concentration: 3.13uM -0.139 | [7]; compound concentration: 6.25uM -0.155 | [7]; compound concentration: 12.5uM -0.0604 | [7]; compound concentration: 25uM -0.131 | [7]; compound concentration: 50uM -0.159 | [7]; compound concentration: 100uM -0.0875 | [7]; compound concentration: 200uM -0.125 | [8]; compound concentration: 0.78uM -0.109 | [8]; compound concentration: 1.56uM -0.17 | [8]; compound concentration: 3.13uM -0.185 | [8]; compound concentration: 6.25uM -0.0549 | [8]; compound concentration: 12.5uM -0.103 | [8]; compound concentration: 25uM -0.119 | [8]; compound concentration: 50uM -0.0192 | [8]; compound concentration: 100uM -0.093 | [8]; compound concentration: 200uM -0.184 | [9]; compound concentration: 50uM 0.0912 | [9]; compound concentration: 200uM -0.014 | [10]; compound concentration: 50uM -0.158 | [10]; compound concentration: 200uM -0.268 | [11]; compound concentration: 50uM 0.304 | [11]; compound concentration: 200uM 0.538 | [13]; compound concentration: 50uM -0.0827 | [13]; compound concentration: 200uM -0.00169 | [14]; compound concentration: 50uM -0.0203 | [14]; compound concentration: 200uM 0.204 | [15]; compound concentration: 50uM 0.212 | [15]; compound concentration: 200uM 0.11 | [16]; compound concentration: 50uM 0.412 | [16]; compound concentration: 200uM -0.121 | [17]; compound concentration: 50uM 0.389 | [17]; compound concentration: 200uM 0.254 | [18]; compound concentration: 50uM 0.00846 | [18]; compound concentration: 200uM 0.00188 | [19]; compound concentration: 50uM 0.214 | [19]; compound concentration: 200uM 0.0804 | [20]; compound concentration: 50uM 0.00222 | [20]; compound concentration: 200uM -0.112
